These results are taken from PubChem BioAssay (Tox21).

Molecules are shown by their SMILES. Results filed as inconclusive are left out. Where a call stands in place of a potency, no number is given. The source made the active and inactive calls. Unless noted, calls follow the shape of the dose curve; as a rule, active = well fitted inhibition curve with a large enough effect in the repeat runs (not every such curve was filed as active); inconclusive = weak or mixed curves; inactive = flat fitted curve, though single readings scatter.

Thyrotropin-releasing hormone receptor (Homo sapiens), sequence (P34981 whole entry, looked up): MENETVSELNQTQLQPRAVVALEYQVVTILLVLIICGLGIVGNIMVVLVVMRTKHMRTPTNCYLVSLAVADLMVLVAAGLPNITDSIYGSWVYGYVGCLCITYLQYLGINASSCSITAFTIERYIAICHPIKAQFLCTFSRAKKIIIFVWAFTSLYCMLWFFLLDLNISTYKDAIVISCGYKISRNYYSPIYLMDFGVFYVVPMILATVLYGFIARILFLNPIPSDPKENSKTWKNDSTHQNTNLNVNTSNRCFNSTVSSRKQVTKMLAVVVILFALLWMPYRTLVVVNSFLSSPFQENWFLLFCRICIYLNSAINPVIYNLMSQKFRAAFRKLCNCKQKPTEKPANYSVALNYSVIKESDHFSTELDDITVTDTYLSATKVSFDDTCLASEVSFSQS

Test system in one test: not listed separately
Put plainly: qHTS assay to identify small molecule agonists of the TGF-beta/Smad signaling pathway (AID 1346859; active = well fitted activation curve with a large enough effect in the signal ratio in the repeat runs, not every such curve was filed as active; the % refers to the signal ratio). The conditions noted are these: SBE-bla HEK293T, TGF-beta/Smad beta-lactamase reporter, 5 h; series mostly up to 76.8 µM. The procedure, abridged:
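Each well held 4,000 SBE-bla HEK 293T cells incubated overnight before compound addition; 5 hr later the cleavable FRET substrate went on for 2 hr at room temperature, and fluorescence was read at two emissions.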
(Quantitative high-throughput screening tests each substance at several concentrations.)
Take `C=CC(=O)NC(C)C`: the Potency entry was “inactive”.
In the case of `CCCCCCCCCCCCCCCC(=O)OCC`, the Potency entry was “inactive”.
The same measure, in the same setting: the entry for `CC(C)(C)C1(CCc2ccc(Cl)cc2)CO1` (configuration not stated) is “inactive”; for `CC(=O)Oc1cccc(O)c1` it is “inactive”; for `CSCC[C@H](NC(=O)[C@H](Cc1c[nH]c2ccccc12)NC(=O)CCNC(=O)OC(C)(C)C)C(=O)N[C@@H](CC(=O)O)C(=O)N[C@@H](Cc1ccccc1)C(N)=O` it is “inactive”.
Same read-out and setting: the result for `O=C(Oc1ccccc1)c1ccc2ccccc2c1O` reads “inactive”; that for `CC(C)(C)S`, “inactive”.
For the compound `CC[C@H]1OC(=O)[C@H](C)[C@@H](O[C@H]2C[C@@](C)(OC)[C@@H](O)[C@H](C)O2)[C@H](C)[C@@H](O[C@@H]2O[C@H](C)C[C@H](N(C)C)[C@H]2O)[C@](C)(O)C[C@@H](C)/C(=N\OCOCCOC)[C@H](C)[C@@H](O)[C@]1(C)O`, the Potency entry is “inactive”.
Same read-out and setting: the result for `FC(F)(F)C(F)(F)C(F)(F)C(F)(F)CCI` reads “inactive”.
On the same count and under the same terms, the result for `O=c1[nH]c2cc(C(F)(F)F)c(N3CCOCC3)cc2n(CP(=O)(O)O)c1=O` reads “inactive”; that for `C=Cc1ccc(OC(C)=O)cc1`, “inactive”.
On the same count and under the same terms, the entry for `CCCCCCCC(=O)OCCCCCC` is “inactive”.
Turning to `CCCCCCCCCCCC(=O)OCC(O)CO` (configuration not stated), the Potency result was “inactive”.
Still for that read-out and setting: the result for `O=C(O)CCC(=O)OC[C@@H](NC(=O)C(Cl)Cl)[C@H](O)c1ccc([N+](=O)[O-])cc1` reads “inactive”; that for `CCOC(=O)N1CCC(Nc2ccc(Cl)cc2N)CC1`, “inactive”; that for `NC(=O)c1ccccc1[N+](=O)[O-]`, “inactive”.
For the compound `O=C1[C@@H]2[C@H]3CC[C@H](C3)[C@@H]2C(=O)N1CCCCN1CCN(c2ncccn2)CC1`, the Potency entry is “inactive”.
The same measure, in the same setting: the result for `CC(=O)C(=O)CC(C)C` reads “inactive”; that for `CCCCCCCC/C=C\CCCCCCCC(=O)OCCO`, “inactive”; that for `C1CCCCC1`, “inactive”.
The same measure, in the same setting: the entry for `O=C1OC(=O)c2c(Br)c(Br)c(Br)c(Br)c21` is “inactive”; for `O=C(NS(=O)(=O)/C=C/c1ccccc1)c1ccc(F)cc1Cl` it is “inactive”; for `CN1CCCN(C(c2ccccc2)c2ccc(Cl)cc2)CC1` (configuration not stated) it is “inactive”.
Still for that read-out and setting: the entry for `CNc1c2c(nn1C)CCCC2` is “inactive”; for `CCSC(=O)N(CC)CC` it is “inactive”; for `COC(C)(C)OC` it is “inactive”.
On to `c1ccc(CCCc2ccncc2)cc1`, for which the Potency result is “inactive”.
The same measure, in the same setting: the result for `CCCCCCCC/C=C/C(=O)O` reads “inactive”; that for `O=C1NC(=O)c2cccc3cccc1c23`, “inactive”; that for `CC(C)c1ccc(C(=O)N=C(N)N)cc1S(C)(=O)=O`, “inactive”.
Same read-out and setting: the entry for `O=C(CCS)OCC(COC(=O)CCS)(COC(=O)CCS)COC(=O)CCS` is “inactive”; for `Cc1ccc2c(c1)CCCN2` it is “inactive”.
Still for that read-out and setting: the entry for `CC(C)(O)CCc1ccccc1` is “inactive”; for `Nc1cccc2c(N)cccc12` it is “inactive”.

A further test addresses Thyrotropin-releasing hormone receptor (Homo sapiens) (UniProt P34981). Put plainly: qHTS assay to identify small molecule antagonists of the thyrotropin-releasing hormone receptor (TRHR) signaling pathway (AID 1346877). The following applies: TRHR-HEK293, TRH-induced calcium fluorescence, antagonist mode; series mostly up to 51.3 µM. The procedure, abridged: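 Cells (TRHR-HEK293) are plated and kept 18 h at 37 °C/5% CO2. A calcium-sensitive dye is added for 2 h, compound follows for 5 min at room temperature, and TRH is then given at 1 nM final.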
Regarding `CCCCCCCCCCCCCCCC(=O)OCC`, the result was inactive.
Consider `CC(C)(C)C1(CCc2ccc(Cl)cc2)CO1` (configuration not stated), for which the outcome was inactive.
Same read-out and setting: the result for `CC(=O)Oc1cccc(O)c1` reads “inactive”.
On the same count and under the same terms, the entry for `O=C(Oc1ccccc1)c1ccc2ccccc2c1O` is “inactive”; for `CC(C)(C)S` it is “inactive”; for `FC(F)(F)C(F)(F)C(F)(F)C(F)(F)CCI` it is “inactive”.
Still for that read-out and setting: the entry for `O=c1[nH]c2cc(C(F)(F)F)c(N3CCOCC3)cc2n(CP(=O)(O)O)c1=O` is “inactive”; for `CCCCCCCC(=O)OCCCCCC` it is “inactive”; for `CCCCCCCCCCCC(=O)OCC(O)CO` (configuration not stated) it is “inactive”.
With `O=C(O)CCC(=O)OC[C@@H](NC(=O)C(Cl)Cl)[C@H](O)c1ccc([N+](=O)[O-])cc1`, the result was inactive.
Still for that read-out and setting: the entry for `CCOC(=O)N1CCC(Nc2ccc(Cl)cc2N)CC1` is “inactive”; for `NC(=O)c1ccccc1[N+](=O)[O-]` it is “inactive”; for `CC(=O)C(=O)CC(C)C` it is “inactive”.
Still for that read-out and setting: the entry for `CCCCCCCC/C=C\CCCCCCCC(=O)OCCO` is “inactive”; for `C1CCCCC1` it is “inactive”; for `O=C1OC(=O)c2c(Br)c(Br)c(Br)c(Br)c21` it is “inactive”.
Turning to `O=C(NS(=O)(=O)/C=C/c1ccccc1)c1ccc(F)cc1Cl`, the outcome was inactive.
`CNc1c2c(nn1C)CCCC2`: the outcome was inactive.
The same measure, in the same setting: the result for `CCCCC[C@H](O)/C=C/[C@H]1[C@H](O)CC(=O)[C@@H]1C/C=C\CCCC(=O)O` reads “inactive”; that for `CCSC(=O)N(CC)CC`, “inactive”; that for `COC(C)(C)OC`, “inactive”.
The same measure, in the same setting: the entry for `c1ccc(CCCc2ccncc2)cc1` is “inactive”.
Still for that read-out and setting: the entry for `CCCCCCCC/C=C/C(=O)O` is “inactive”; for `CCN(CC)c1cccc(O)c1` it is “inactive”.
With `O=C1NC(=O)c2cccc3cccc1c23`, the outcome was inactive.
Turning to `O=C(CCS)OCC(COC(=O)CCS)(COC(=O)CCS)COC(=O)CCS`, the result was inactive.
On the same count and under the same terms, the entry for `Cc1ccc2c(c1)CCCN2` is “inactive”; for `CCN(CC)C(=O)/C(C#N)=C/c1cc(O)c(O)c([N+](=O)[O-])c1` it is “inactive”.
